Several values for one entry are separate records, joined by “and”; a condition that tells them apart may be missing. Equal values may be shown once. Out of some 38,000 compounds screened, about 1,200 (3.2%) showed an effect of 50% or more. The median lay at about -58%. What follows is part of a selection rich in strong results, with near analogues and random picks from the rest.
System: Plasmodium falciparum
Test: Calibr Malaria Delayed Death Assay SOP
Type: functional, organism-based
Set-up: scale not given: in the data most compounds retested in dose-response had high values
Settings: concentration 4.99e-06 (unit not given; other assays of the set use mol/L)

SMILES	Percent Effect [%]	Percent Effect (4.99 µM)
O=C(O)C(F)(F)F.O=C(O)C(F)(F)F.c1cnc(N2CCCC3(CCN(CC4CC4)C3)C2)nc1 (configuration not stated)	59.09	
Cc1ccccc1CC1(C(=O)O)CCCN(c2ncnc3[nH]ccc23)C1 (configuration not stated)	-4.529	
COCC1CCCN(C(=O)c2ccc(N(C)Cc3cnn(C)c3)nc2)C1 (configuration not stated)	-103.7	
CCC(=O)NCC(=O)NCC(C)(C)c1cccc(Br)c1	86.82	
Cc1cccc(N2CCC3(CCN(Cc4ccccn4)CC3)CC2)n1.O=C(O)C(F)(F)F.O=C(O)C(F)(F)F	62.64	
COc1ccncc1NCc1ccsc1	-36.48	
Cc1cc(CN2CCC(CNS(=O)(=O)c3ccc(Br)s3)CC2)c(C)o1	91.4	
O=C(NCCN1CCOCC1)c1ccc(-n2ccc3ccccc32)s1	6.644	
CN(C)[C@@H]1CCN(c2ncccn2)[C@H]1Cc1cccnc1.O=C(O)C(F)(F)F.O=C(O)C(F)(F)F	10.59	
CN(C)CCNC(=O)c1ccn(-c2ccc3ccccn23)n1.O=C(O)C(F)(F)F	83.48	
CN(C)CCNC(=O)c1cc2c(s1)CCN2S(C)(=O)=O	-66.69	
Cc1nccn1-c1ccc(=O)n(CCNC(=O)c2ccccn2)n1	-133.3	
Cc1cc(C)n(CC2CCCN2CC(=O)N(C)CCC#N)n1 (configuration not stated)	-49.25	
C[C@@H]1CN(C(=O)c2cc(Cn3ccc4ccccc43)[nH]n2)C[C@H](C)O1	-126.8	
Cc1cc(-n2cccn2)ccc1CN1C[C@@H](CN(C)C)[C@@H](CO)C1	52.18	
Cc1nn(CCCNC(=O)C2CCN(S(C)(=O)=O)CC2)cc1Cl	-83.52	
Cl.NC(=O)N1CC2(CCNCC2)c2cc(Cl)ccc21	-64.91	
Cc1nc(C)n(CC2CCCN2Cc2ccn(-c3ccccc3)n2)n1 (configuration not stated)	-118.1	
Cn1ncc2c(NC3CCCN(C(=O)C4CC4)C3)nc(C(C)(C)C)nc21 (configuration not stated)	-80.8	
OC(c1ccccn1)C1CCN(Cc2cc3n(n2)CCCNC3)CC1 (configuration not stated)	-111.2	
COc1ccc(N2CCN(C(=O)c3nc(Cl)sc3C(C)C)CC2)cc1	-116.1	
CC[C@H]1CN2CC[C@H]1C[C@@H]2CNCc1cccc(C#N)c1	34.74	
O=C(c1cn(-c2ccccc2Cl)nn1)N1CCN(CCO)CC1	-52.43	
O=C(C1CC2(CCNCC2)CN1)N1CCN(c2ccccc2)CC1 (configuration not stated)	-125.3	
Cn1cc(CNC2CCCOc3c2ccc2ccccc32)cn1 (configuration not stated)	61.58	
c1ccc(Cc2noc(CCNC3CCOC4(CCOCC4)C3)n2)cc1 (configuration not stated)	-44.81	

SMILES	Percent Effect [%]	Percent Effect (4.99 µM)
O=C(Cn1cc(-c2ccccc2)ncc1=O)NC1CCCCC1	-177.8	
Cc1ccccc1CN(Cc1ccc(S(C)(=O)=O)cc1)CC(C)C	-26.42	
CCN(Cc1cnn(CC)c1)Cc1c(Cl)cncc1Cl	-11.88	
CNc1cc(-c2cccc(CN)c2)c2cc[nH]c2n1	-44.1	
CN(C)[C@H]1CCCCN(Cc2ccccc2Cn2cccn2)C1	49.71	
Cc1cc(NCCc2nc(C)cs2)nc(-c2cccnc2)n1	-152.4	
CSc1ccc(CNC2CCN(CCc3ccncc3)CC2)cc1	92.6	
O=C1OCCN1CCCN1CCCC1c1ccc(O)cc1 (configuration not stated)	-1.685	
COCCC(=O)N1CCC2(CC1)CC(c1ccccc1)CN(C)C2 (configuration not stated)	-5.324	
CN1CCCC(CNS(=O)(=O)N2CCc3ccccc3C2)C1 (configuration not stated)	77.6	
NC(=O)N1C[C@H](NC(=O)c2cscn2)[C@@H]2OCCC[C@@H]21	-29.66	
CCc1ccccc1OCCN(C)C(=O)CCN1CCCO1	-98.11	
Cc1ccc(CNC(=O)CN2CCN(CCO)CC2)s1	-40.21	
CNc1cc(C)nc(N2C[C@H](C3CC3)[C@@H](N)C2)n1	87.7	
O=C(CCn1ccc2ccc(F)cc21)/N=c1\[nH]nc(C2CCCO2)s1 (configuration not stated)	-163.8	
c1cnc(-c2nc(C3CCOC3)no2)cn1 (configuration not stated)	-46.11	
Fc1cccnc1N1CCCC(c2nccs2)C1 (configuration not stated)	-23.64	
O=C(O)C(F)(F)F.O=C(O)C(F)(F)F.O=C(O)CN1CCC(F)(F)C2(CCN(c3ccccc3)C2)C1 (configuration not stated)	66.58	
O=C(CO)N1CCC2(CC1)CC(=O)N(Cc1cc(F)cc(F)c1)C2	-76.75	
Cc1ccc(OCCC(=O)N2CCOCC2c2ncon2)cc1C (configuration not stated)	-113.3	
COc1nn(C)cc1-c1nnc(SCc2cccnc2)n1C	-46.9	
Cc1noc(C)c1CN1CCN(CCN(C)C)c2ncccc2C1.O=C(O)C(F)(F)F.O=C(O)C(F)(F)F.O=C(O)C(F)(F)F	19.65	
CCc1nc(CN2CCCN(Cc3noc(C4CC4)n3)CC2)cs1	-72.76	
COC(=O)c1cccc(C(=O)NCc2ccc3c(c2)CCCN3C)c1	-12.04	
Cc1ccc2c(c1)C1(CCNCC1)CC2NCCO.Cl.Cl (configuration not stated)	-29.16	
Cc1cccc(CN2CCn3c(C(=O)N(C)C)cnc3C2)c1	-123.8	

SMILES	Percent Effect [%]	Percent Effect (4.99 µM)
CN(Cc1cnc(N)nc1)CC1CCCN(CCc2ccc(Cl)cc2)C1 (configuration not stated)	-42.11	
COc1cc(CCC(=O)NC2CCCN(C)C2)ccc1OCC(F)(F)F (configuration not stated)	27.9	
CN(Cc1cccnc1)[C@@H]1CN(c2ccccn2)[C@@H]2CCCO[C@H]12	-39.6	
Cn1ncc(N2CCOC(CCNC(=O)CO)C2)cc1=O (configuration not stated)	-51.52	
Cc1ccc2c(c1)N(C(=O)c1c[nH]c(C)cc1=O)CC(C)O2 (configuration not stated)	-44.94	
Fc1cccc(-n2ccc(CN3CCCCC3Cn3cncn3)n2)c1 (configuration not stated)	-49.02	
Cc1ccsc1CN(C)Cc1ncccc1C(=O)O	-86.93	
CN1CCc2c1nc1c(c2N)CCC1	-63.1	
Cn1ncc2c1CN(Cc1ccccc1F)CC2COCC1CC1.O=C(O)C(F)(F)F.O=C(O)C(F)(F)F (configuration not stated)	-47.59	
Cc1nnc2ccc(OCCNS(=O)(=O)c3cccs3)nn12	-74.14	
Cc1ccc(C(=O)N2CCc3nc4c(C)csc4c(=O)n3CC2)cn1	-115	
COc1ccccc1N1CCC(CNCc2cccc(C#N)c2)C1 (configuration not stated)	0.8345	
COCCN1C[C@@H]2CN(C(=O)[C@H]3CCCO3)C[C@@H]2C1=O	-140.9	
CCC1CCCCN1Cc1ncc(C(C)(C)C)o1 (configuration not stated)	70.27	
O=C(NCc1ccco1)[C@@H]1CC[C@@H]2[C@@H](CCN2Cc2ccc(F)cc2)O1.O=C(O)C(F)(F)F	66.38	
Cc1ccc(C(=O)N2C[C@H]3CCC[C@@]3(COc3ccccn3)C2)nc1.O=C(O)C(F)(F)F.O=C(O)C(F)(F)F	6.864	
O=C(c1ccc[nH]1)N1CCOCC2(CCN(C3CCOCC3)C2)C1 (configuration not stated)	-29.73	
O=C(Nc1ccncc1)NC1CCN(c2ccccc2OC(F)F)C1 (configuration not stated)	64.77	
COc1cccc(Cn2ncnc2CNC(C)=O)c1	-17.74	
CC(O)CN1CCc2onc(-c3ccccc3F)c2C1 (configuration not stated)	-120.6	
CCOCCN1CCN([C@@H]2c3ccccc3C3(CCNCC3)[C@H]2O)CC1	-70.37	
CS(=O)(=O)NC1CCN(CCc2ccccc2)CC1	-29.4	
O=C(NCCOc1ccc(Cl)cn1)Nc1nccs1	-1.653	
NC(=O)CCNC(=O)NCC1(c2ccccc2Cl)CCC1	-18.8	
O=C(c1scc2c1OCCO2)N1CCOC(Cc2cccc(F)c2)C1 (configuration not stated)	-44.17	
O=C(O)C(F)(F)F.c1ccc(C[C@H]2CN(Cc3nccs3)CC[C@@H]2OCC2CC2)cc1	38.1	

SMILES	Percent Effect [%]	Percent Effect (4.99 µM)
CC(=O)NCC(=O)N1CCCC(C(=O)c2ccc(C(C)(C)C)cc2)C1 (configuration not stated)	-127.3	
O=C(c1c(O)cnc2ccccc12)N1CCCSCC1	-75.93	
COc1cccc(CCn2ccnc2-c2cn(C3CCNCC3)nn2)c1		-32.98% and -26.9%
Cn1ccc2c(ccn2CC(=O)Nc2ccc(Br)cc2)c1=O	-82.23	
CN1CC(=O)N(c2ccccc2)CC12CCN(CCO)C2.O=C(O)C(F)(F)F.O=C(O)C(F)(F)F (configuration not stated)	-19.33	
CCN1CCN(CCNC(=O)c2sc(C(C)C)nc2C)CC1	-17.43	
CCNc1ccnc(NC2CCN(CC(N)=O)CC2)n1	-56.83	
Cc1nc(C)n(CC2CCCN(Cc3noc(C)n3)C2)n1 (configuration not stated)	-83.37	
Cc1ccnc(NC(=O)C2CCN(CCCn3ccnc3C)CC2)c1	23.63	
CC(=O)N1CCN(C(=O)Nc2ccc(Cl)cc2)[C@H]2CS(=O)(=O)C[C@H]21	-18.79	
Fc1cccc(N2CCCC3(CN(Cc4nccs4)CCO3)C2)c1.O=C(O)C(F)(F)F.O=C(O)C(F)(F)F (configuration not stated)	-4.725	
CCN1CCC2(CC1)CC(NC(=O)c1c[nH]cn1)c1ccccc1O2 (configuration not stated)	-75.27	
Cc1n[nH]cc1CNCC1(c2ccc3c(c2)OCO3)CCOCC1.Cl	-41.06	
CCCn1ncc(-c2ccnc(NC3CC(C)(C)NC(C)(C)C3)n2)c1C	66.75	
CCN(CC)C(=O)C1CCN(c2ccc(Cl)cc2C#N)CC1	-152.7	
COCCN(Cc1sccc1C)C(=O)C1CCCN(C(N)=O)C1 (configuration not stated)	-77.34	
Cc1nc(C)n(CC2CCCN2Cc2ncc(-c3ccccc3)o2)n1 (configuration not stated)	26.63	
Cc1c(C)n(CC(O)CN2CCOCC2)c2c(Cl)cccc12.Cl (configuration not stated)	-18.53	
CCN1CCN(c2ccc(F)cc2C(C)NCc2noc(C)n2)CC1 (configuration not stated)	52.85	
Cc1ccccc1-n1cc(CNc2ncnc3c2CCNCC3)cn1	25.52	
N#Cc1cc(F)c(NCc2ccc(F)cc2)c(F)c1	-56.06	
CCc1c(C)sc2c1c(N)nc(=O)n2CCCN(C)C	-156.5	
CN(C)[C@H]1CCN(c2ccnc(C(=O)NCc3ccco3)c2)C1	-104.8	
CCc1cnc(N)nc1N1CCCC2(CCOCC2)C1	-153.3	

From ChEMBL document CHEMBL3988442, “University of Dundee, Small-Polar-MMV Screening Library” (2021)
